# Reference: PubChem BioAssay (EPA / NIEHS)
# “And” between values parts separate entries of the source, which are not always exact repeats. Equal entries are not always repeated. Results filed as inconclusive are left out. The source made the active and inactive calls. How the source made its calls: active means hit-call score of the fitted dose curve at least 0.9, where 1 is the maximum; inconclusive means response in the unintended direction; inactive means score below 0.9.
# Key:
# [1] = target: human Adrenergic, Beta 1 Receptor (Adrb1), ADRB1 (gene 153) (UniProt P08588); assay: NVS_GPCR_hAdrb1: NovaScreen (NVS) G Protein-Coupled Receptor Assay for human Adrenergic, Beta 1 Receptor (Adrb1) (AID 2283258)
# human Adrenergic, Beta 1 Receptor (Adrb1), ADRB1 (gene 153), sequence (P08588 whole entry, looked up): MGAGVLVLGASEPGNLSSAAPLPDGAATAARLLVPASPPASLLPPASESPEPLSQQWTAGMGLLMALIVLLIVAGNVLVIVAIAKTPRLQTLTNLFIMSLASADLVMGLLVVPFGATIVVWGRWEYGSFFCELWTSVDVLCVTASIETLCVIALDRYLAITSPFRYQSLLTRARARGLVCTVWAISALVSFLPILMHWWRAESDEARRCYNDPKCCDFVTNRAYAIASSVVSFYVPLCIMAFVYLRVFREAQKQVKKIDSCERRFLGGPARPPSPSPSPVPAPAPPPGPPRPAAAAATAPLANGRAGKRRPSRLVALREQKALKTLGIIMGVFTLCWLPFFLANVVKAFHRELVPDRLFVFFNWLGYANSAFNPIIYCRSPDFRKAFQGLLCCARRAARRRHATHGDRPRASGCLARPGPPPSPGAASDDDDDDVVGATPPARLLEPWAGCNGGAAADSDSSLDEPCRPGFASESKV
# Outline: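 Membranes/protein extracted from human neuroepithelioma cells, radioligand competition binding read by filtration and scintillation 2 h post-dose. Single 25 uM duplicate screen, then concentration-response follow-up; DMSO as negative control.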
# [2] = target: human Adrenergic, Alpha 2c Receptor (Adra2C), ADRA2C (gene 152) (UniProt P18825); assay: NVS_GPCR_hAdra2C: NovaScreen (NVS) G Protein-Coupled Receptor Assay for human Adrenergic, Alpha 2c Receptor (Adra2C) (AID 2283259)
# human Adrenergic, Alpha 2c Receptor (Adra2C), ADRA2C (gene 152), sequence (P18825 whole entry, looked up): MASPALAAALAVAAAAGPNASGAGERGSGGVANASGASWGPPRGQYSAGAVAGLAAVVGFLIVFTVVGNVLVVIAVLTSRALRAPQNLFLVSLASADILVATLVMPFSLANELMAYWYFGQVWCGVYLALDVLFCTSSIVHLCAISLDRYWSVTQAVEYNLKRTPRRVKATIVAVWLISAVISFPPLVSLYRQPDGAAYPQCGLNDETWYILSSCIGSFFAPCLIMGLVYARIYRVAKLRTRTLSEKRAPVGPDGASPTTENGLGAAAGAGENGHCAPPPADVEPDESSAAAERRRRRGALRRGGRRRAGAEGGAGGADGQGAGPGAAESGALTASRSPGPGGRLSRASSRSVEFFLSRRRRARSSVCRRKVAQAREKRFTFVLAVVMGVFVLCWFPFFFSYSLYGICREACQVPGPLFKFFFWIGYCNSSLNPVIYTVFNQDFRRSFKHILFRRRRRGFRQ
# Outline: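 Screened first in duplicate at 25 uM, with actives then run as concentration series. Membranes from Sf9 cells were exposed for 1 h, and displacement of radioligand was counted after filtration, using DMSO as baseline.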
# [3] = target: Beta-2 adrenergic receptor (Homo sapiens) (UniProt P07550); assay: NVS_GPCR_hAdrb2: NovaScreen (NVS) G Protein-Coupled Receptor Assay for human Adrenergic, Beta 2 Receptor (Adrb2) (AID 2283261)
# Beta-2 adrenergic receptor (Homo sapiens), sequence (P07550 whole entry, looked up): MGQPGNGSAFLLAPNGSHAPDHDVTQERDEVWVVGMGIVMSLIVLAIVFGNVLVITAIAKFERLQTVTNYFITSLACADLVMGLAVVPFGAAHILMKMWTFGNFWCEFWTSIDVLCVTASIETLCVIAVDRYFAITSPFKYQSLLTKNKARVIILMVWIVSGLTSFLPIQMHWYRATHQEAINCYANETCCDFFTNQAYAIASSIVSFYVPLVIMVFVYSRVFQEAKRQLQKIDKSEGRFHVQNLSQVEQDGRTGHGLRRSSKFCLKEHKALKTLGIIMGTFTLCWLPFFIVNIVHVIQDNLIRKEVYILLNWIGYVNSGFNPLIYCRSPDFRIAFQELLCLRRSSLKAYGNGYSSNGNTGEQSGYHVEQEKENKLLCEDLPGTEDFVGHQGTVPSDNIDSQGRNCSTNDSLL
# Outline: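 Compounds screened in duplicate at 25 uM, then actives in concentration series. Human beta-2 receptor from CHO material, cell-free; radioligand displacement after 1 h measured by filtration and scintillation against DMSO baseline.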
# [4] = target: Type-1 angiotensin II receptor (Homo sapiens) (UniProt P30556); assay: NVS_GPCR_hAT1: NovaScreen (NVS) G Protein-Coupled Receptor Assay for human Angiotensin II receptor type 1 (AT1) (AID 2283263)
# Type-1 angiotensin II receptor (Homo sapiens), sequence (P30556 whole entry, looked up): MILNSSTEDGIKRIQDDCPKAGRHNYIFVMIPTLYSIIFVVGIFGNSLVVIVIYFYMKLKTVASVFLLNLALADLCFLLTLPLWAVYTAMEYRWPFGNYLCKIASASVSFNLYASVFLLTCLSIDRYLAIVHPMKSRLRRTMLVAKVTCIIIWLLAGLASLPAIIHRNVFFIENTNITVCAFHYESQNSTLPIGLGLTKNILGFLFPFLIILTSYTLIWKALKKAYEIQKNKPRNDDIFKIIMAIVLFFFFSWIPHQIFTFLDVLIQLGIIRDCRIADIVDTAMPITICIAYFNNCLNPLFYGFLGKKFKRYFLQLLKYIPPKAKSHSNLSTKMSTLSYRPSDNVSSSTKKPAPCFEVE
# Outline: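 Hits from a 25 uM duplicate screen (threshold e.g. 30% inhibition) were run in concentration-response with 50 uM top concentration. Displacement of specific radioligand from KAN-TS membrane preparations measured after 3 h by filter scintillation, DMSO as baseline.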
# [5] = target: human Dopamine Receptor D4.4 (DRD4.4), DRD4 (gene 1815) (UniProt P21917); assay: NVS_GPCR_hDRD4.4: NovaScreen (NVS) G Protein-Coupled Receptor Assay for human Dopamine Receptor D4.4 (DRD4.4) (AID 2283264)
# human Dopamine Receptor D4.4 (DRD4.4), DRD4 (gene 1815), sequence (P21917 whole entry, looked up): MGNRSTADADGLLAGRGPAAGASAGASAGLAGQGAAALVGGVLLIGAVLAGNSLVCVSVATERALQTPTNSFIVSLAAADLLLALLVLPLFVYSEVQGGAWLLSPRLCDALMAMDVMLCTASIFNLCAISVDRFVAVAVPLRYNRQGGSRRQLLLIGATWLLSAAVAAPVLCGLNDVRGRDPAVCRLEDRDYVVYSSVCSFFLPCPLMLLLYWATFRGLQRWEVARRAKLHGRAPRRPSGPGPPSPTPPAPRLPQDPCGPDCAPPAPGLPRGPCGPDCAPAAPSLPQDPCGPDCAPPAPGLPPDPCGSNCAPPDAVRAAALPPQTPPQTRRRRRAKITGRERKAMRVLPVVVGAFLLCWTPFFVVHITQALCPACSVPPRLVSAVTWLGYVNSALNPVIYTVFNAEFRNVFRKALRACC
# Outline: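 Filter-binding assay with a tritiated or iodinated ligand, cell-free receptor prepared from CHO, 1 hour. Loss of bound radioactivity versus DMSO; single 25 uM duplicate screen, then concentration-response for actives.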
# [6] = target: human Dopamine Receptor D2 (DRD2), DRD2 (gene 1813) (UniProt P14416); assay: NVS_GPCR_hDRD2s: NovaScreen (NVS) G Protein-Coupled Receptor Assay for human Dopamine Receptor D2 (DRD2) (AID 2283266)
# human Dopamine Receptor D2 (DRD2), DRD2 (gene 1813), sequence (P14416 whole entry, looked up): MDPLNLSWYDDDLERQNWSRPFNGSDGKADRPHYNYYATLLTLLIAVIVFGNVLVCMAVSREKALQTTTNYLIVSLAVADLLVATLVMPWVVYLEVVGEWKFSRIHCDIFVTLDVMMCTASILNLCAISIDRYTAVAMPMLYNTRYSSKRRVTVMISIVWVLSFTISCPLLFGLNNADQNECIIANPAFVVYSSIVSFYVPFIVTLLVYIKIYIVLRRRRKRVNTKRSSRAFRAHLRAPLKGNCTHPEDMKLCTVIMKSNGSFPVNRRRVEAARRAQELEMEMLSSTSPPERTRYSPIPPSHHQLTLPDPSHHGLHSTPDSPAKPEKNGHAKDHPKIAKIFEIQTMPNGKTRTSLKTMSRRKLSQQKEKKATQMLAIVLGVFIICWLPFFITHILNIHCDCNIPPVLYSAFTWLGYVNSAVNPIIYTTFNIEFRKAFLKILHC
# Outline: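 Test compound (25 uM, duplicate in the primary screen; concentration series at follow-up) competed with radioligand for human DRD2 in CHO-derived membrane protein. Filter-based scintillation counting was done 1.5 hours after dosing, with loss of signal analysed against DMSO.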
# [7] = target: human Histamine 1 Receptor (H1), HRH1 (gene 3269) (UniProt P35367); assay: NVS_GPCR_hH1: NovaScreen (NVS) G Protein-Coupled Receptor Assay for human Histamine 1 Receptor (H1) (AID 2283268)
# human Histamine 1 Receptor (H1), HRH1 (gene 3269), sequence (P35367 whole entry, looked up): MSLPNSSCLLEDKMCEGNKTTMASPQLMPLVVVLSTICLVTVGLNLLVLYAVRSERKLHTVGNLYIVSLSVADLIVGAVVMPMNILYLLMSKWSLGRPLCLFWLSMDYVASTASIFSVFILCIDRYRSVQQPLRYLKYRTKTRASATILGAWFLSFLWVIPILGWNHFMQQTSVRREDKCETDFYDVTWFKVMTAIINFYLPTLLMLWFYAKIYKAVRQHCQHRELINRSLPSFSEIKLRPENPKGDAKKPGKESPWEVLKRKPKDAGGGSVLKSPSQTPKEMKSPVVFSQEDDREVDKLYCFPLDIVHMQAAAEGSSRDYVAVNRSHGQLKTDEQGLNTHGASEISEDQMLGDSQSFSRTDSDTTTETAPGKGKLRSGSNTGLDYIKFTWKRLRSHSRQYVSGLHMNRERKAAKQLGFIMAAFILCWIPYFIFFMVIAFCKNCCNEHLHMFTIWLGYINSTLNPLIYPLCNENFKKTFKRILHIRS
# Outline: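 Filter-based scintillation detection of radioligand binding to human H1, 1 h incubation; chemicals screened in duplicate at 25 uM, then concentration-response; signal loss relative to DMSO taken as activity.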
# [8] = target: D(1A) dopamine receptor (Homo sapiens) (UniProt P21728); assay: NVS_GPCR_hDRD1: NovaScreen (NVS) G Protein-Coupled Receptor Assay for human Dopamine Receptor D1 (DRD1) (AID 2283269)
# D(1A) dopamine receptor (Homo sapiens), sequence (P21728 whole entry, looked up): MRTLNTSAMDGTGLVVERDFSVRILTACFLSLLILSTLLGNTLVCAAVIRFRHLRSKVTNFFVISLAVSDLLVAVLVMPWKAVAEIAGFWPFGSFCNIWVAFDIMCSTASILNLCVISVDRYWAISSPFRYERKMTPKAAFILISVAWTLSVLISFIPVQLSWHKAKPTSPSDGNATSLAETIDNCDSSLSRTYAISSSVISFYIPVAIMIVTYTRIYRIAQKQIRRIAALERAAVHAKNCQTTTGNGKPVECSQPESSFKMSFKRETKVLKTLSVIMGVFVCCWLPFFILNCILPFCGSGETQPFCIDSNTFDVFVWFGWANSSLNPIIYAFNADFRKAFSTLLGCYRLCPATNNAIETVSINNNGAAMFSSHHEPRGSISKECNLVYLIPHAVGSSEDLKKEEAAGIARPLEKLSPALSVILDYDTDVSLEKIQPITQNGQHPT
# Outline: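 Cell-free competition with radioligand, filter-trapped and scintillation-counted 1 h post-dose, using HEK293-derived human D1 preparation. Duplicate single-point testing at 25 uM first, then concentration series for actives; DMSO served as baseline, loss-of-signal scored.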
# [9] = target: human Endothelin Receptor Type A (ETA), EDNRA (gene 1909) (UniProt P25101); assay: NVS_GPCR_hETA: NovaScreen (NVS) G Protein-Coupled Receptor Assay for human Endothelin Receptor Type A (ETA) (AID 2283265)
# human Endothelin Receptor Type A (ETA), EDNRA (gene 1909), sequence (P25101 whole entry, looked up): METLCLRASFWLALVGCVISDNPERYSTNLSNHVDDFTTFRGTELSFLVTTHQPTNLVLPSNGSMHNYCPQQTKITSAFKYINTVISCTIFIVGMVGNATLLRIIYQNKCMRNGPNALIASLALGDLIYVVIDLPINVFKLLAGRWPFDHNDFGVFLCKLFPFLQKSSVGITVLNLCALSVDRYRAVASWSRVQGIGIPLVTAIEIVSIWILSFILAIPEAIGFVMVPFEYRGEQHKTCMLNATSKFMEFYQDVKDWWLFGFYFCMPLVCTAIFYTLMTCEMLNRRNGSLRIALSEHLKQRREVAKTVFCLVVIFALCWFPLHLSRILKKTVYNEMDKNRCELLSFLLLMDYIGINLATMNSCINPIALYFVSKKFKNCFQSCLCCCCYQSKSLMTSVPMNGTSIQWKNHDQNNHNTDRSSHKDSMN
# Outline: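 Binding of radioligand to membrane protein extracted from SH-SY5Y cells was read by filtration and scintillation after 3 h. Compounds were screened at 25 uM in duplicate, with hits followed up in singleton concentration series to 50 uM.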
# [10] = target: human Endothelin Receptor Type B (ETB), EDNRB (gene 1910) (UniProt P24530); assay: NVS_GPCR_hETB: NovaScreen (NVS) G Protein-Coupled Receptor Assay for human Endothelin Receptor Type B (ETB) (AID 2283267)
# human Endothelin Receptor Type B (ETB), EDNRB (gene 1910), sequence (P24530 whole entry, looked up): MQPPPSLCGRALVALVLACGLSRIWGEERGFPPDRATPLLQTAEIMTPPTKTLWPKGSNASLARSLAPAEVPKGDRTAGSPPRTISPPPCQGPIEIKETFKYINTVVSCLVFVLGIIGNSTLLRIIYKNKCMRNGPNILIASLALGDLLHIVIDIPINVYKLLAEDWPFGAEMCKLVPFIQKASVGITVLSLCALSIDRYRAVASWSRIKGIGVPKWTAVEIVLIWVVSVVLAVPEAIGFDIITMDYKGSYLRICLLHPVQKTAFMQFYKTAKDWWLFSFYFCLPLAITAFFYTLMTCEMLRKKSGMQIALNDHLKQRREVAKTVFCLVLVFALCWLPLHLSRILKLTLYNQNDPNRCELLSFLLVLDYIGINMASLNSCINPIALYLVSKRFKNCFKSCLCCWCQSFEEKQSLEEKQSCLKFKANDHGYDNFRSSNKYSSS
# Outline: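 Filter-based scintillation readout of radioligand displacement, 4 h, using membranes from human astrocytoma cells. Actives from a 25 uM duplicate screen were retested in concentration-response (top 50 uM) relative to DMSO baseline.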
smiles,measurement,setting,value
CN(C)C(=O)C1(N2CCCCC2)CCN(CC[C@@]2(c3ccc(Cl)c(Cl)c3)CN(C(=O)c3ccccc3)CCO2)CC1,AC50,[1],20.7 µM (active)
same,AC50,[2],12.1 µM (active)
same,AC50,[3],25.9 µM (active)
same,AC50,[4],15.7 µM (active)
same,AC50,[5],12.2 µM (active)
same,AC50,[6],1.59 µM (active)
same,AC50,[7],20.3 µM (active)
same,AC50,[8],23.6 µM (active)
CCN(CC)C(=O)c1cc(S(=O)(=O)Cc2ccccc2)c(N2CCC(c3ccccc3)CC2)cc1N(CC)CCN(C)C,AC50,[2],9.22 µM (active)
same,AC50,[3],16.5 µM (active)
same,AC50,[5],16.3 µM (active)
same,AC50,[6],1.05 µM (active)
same,outcome,[7],inactive
same,AC50,[8],5.59 µM (active)
Oc1ccc2ccccc2c1,outcome,[5],inactive
CC/C(=C(/CC)c1ccc(O)cc1)c1ccc(O)cc1,AC50,[1],43.5 µM (active)
same,AC50,[2],19.2 µM (active) and 25 µM (active) and 5.86 µM (active)
same,AC50,[3],40.3 µM (active)
same,outcome,[5],inactive
same,AC50,[6],25 µM (active)
CC1(C)NC(=O)N(c2ccc([N+](=O)[O-])c(C(F)(F)F)c2)C1=O,outcome,[8],inactive
COc1ccc2cc(S(=O)(=O)N[C@H](CC(=O)N[C@H](Cc3ccc(CN4[C@H](C)CCC[C@@H]4C)cc3)C(=O)N(C)C(C)C)c3ccc4c(c3)OCO4)ccc2c1,AC50,[2],5.22 µM (active)
same,outcome,[6],inactive
same,AC50,[7],17.8 µM (active)
same,AC50,[8],30.2 µM (active)
NCc1cccc(C2CCN(C(=O)c3ccc(C#Cc4ccccc4F)o3)CC2)c1,AC50,[1],20.6 µM (active)
same,AC50,[2],4.51 µM (active)
same,AC50,[3],12.6 µM (active)
same,AC50,[5],25 µM (active)
same,AC50,[6],9.74 µM (active)
same,AC50,[7],22.1 µM (active)
same,AC50,[8],5.14 µM (active)
CCCCCCCCOc1ccc(C(=O)c2ccccc2)c(O)c1,outcome,[1],inactive
CCCCCCCCOC(=O)c1cc(O)c(O)c(O)c1,AC50,[1],22.6 µM (active)
same,AC50,[2],11.8 µM (active)
same,AC50,[6],25 µM (active)
same,AC50,[7],42.8 µM (active)
CN(C)c1ccc(C(=C2C=CC(=[N+](C)C)C=C2)c2ccc(N(C)C)cc2)cc1,AC50,[2],1.79 µM (active)
same,AC50,[3],14.4 µM (active)
same,AC50,[5],1.11 µM (active)
same,AC50,[9],1.81 µM (active)
same,AC50,[6],2.02 µM (active)
CCCCCCCCN(C)CCCCCCCC,outcome,[6],inactive
O=C1CCC(C2CCCCC2)CC1,outcome,[4],inactive
same,outcome,[6],inactive
CO[C@H]1/C=C/O[C@@]2(C)Oc3c(C)c(O)c4c(O)c(c(/C=N/N5CCN(C)CC5)c(O)c4c3C2=O)NC(=O)/C(C)=C\C=C\[C@H](C)[C@H](O)[C@@H](C)[C@@H](O)[C@@H](C)[C@H](OC(C)=O)[C@@H]1C,outcome,[4],inactive
Cc1cc(F)ccc1-c1cc(N2CC[C@@H](O)[C@H]2CO)ncc1N(C)C(=O)C(C)(C)c1cc(C(F)(F)F)cc(C(F)(F)F)c1,AC50,[1],20.4 µM (active)
same,AC50,[2],5.39 µM (active)
same,outcome,[3],inactive
same,AC50,[6],7.16 µM (active)
same,AC50,[8],5.89 µM (active)
COc1cc(C(=O)NC2CCN(C)CC2)ccc1Nc1ncc2c(n1)N(C1CCCC1)CC(F)(F)C(=O)N2C,AC50,[2],6.01 µM (active)
same,outcome,[6],inactive
same,AC50,[7],2.74 µM (active)
O=c1[nH]sc2ccccc12,AC50,[4],25 µM (active)
same,AC50,[8],6.83 µM (active)
CCCCCc1ccc(N)cc1,outcome,[10],inactive
c1ccc(C[n+]2cccc3ccccc32)cc1,AC50,[7],13 µM (active)
CN(C[C@@H](CC[N+]12CCC(C3CCCCC3)(CC1)CC2)c1ccc(Cl)c(Cl)c1)C(=O)c1cc(C(F)(F)F)cc(C(F)(F)F)c1,AC50,[4],33.1 µM (active)
same,outcome,[10],inactive
Cc1occc1C(=O)Nc1ccc(C(=O)N2CCC(F)(F)/C(=C\C(=O)N3CCC(N4CCCCC4)CC3)c3ccccc32)cc1,AC50,[2],1.03 µM (active)
same,AC50,[7],0.148 µM (active)
CCOC(=O)O[C@H](C)OC(=O)c1ccc2c(c1)cc(C(=O)NC1CCN(C(C)C)CC1)n2Cc1cc(-c2ccc(Cl)s2)on1,AC50,[1],6.33 µM (active)
same,AC50,[2],2.01 µM (active)
same,AC50,[3],12.9 µM (active)
same,AC50,[5],20.9 µM (active)
same,AC50,[9],14.3 µM (active)
same,AC50,[6],3.6 µM (active)
same,AC50,[7],7.84 µM (active)
same,AC50,[8],1.75 µM (active)
CCCCCCCCCCCC[N+](C)(C)C,AC50,[6],13 µM (active)
same,AC50,[7],15.7 µM (active)
same,AC50,[8],16.1 µM (active)
Cc1cc2c(cc1C(F)(F)F)N(C(=O)Nc1ccc(Oc3cccnc3C)nc1)CC2,AC50,[6],0.0486 µM (active)
CCN(Cc1cccnc1)C(=O)c1cccc(Cl)c1[C@]1(C)C(=O)N(Cc2ccc(OC)cc2OC)c2ccc(Cl)cc21,AC50,[2],2.22 µM (active)
same,AC50,[4],3.69 µM (active)
same,AC50,[6],1.91 µM (active)
same,AC50,[8],2.53 µM (active)
CC(C)(C)c1csc(-c2cc3cc(OCc4ccccc4CC(=O)O)ccc3o2)n1,outcome,[1],inactive
same,outcome,[4],inactive
O=C(O)Cc1cc(I)c(Oc2ccc(O)c(I)c2)c(I)c1,outcome,[10],inactive
O=C1c2ccccc2C(=O)N1CCc1noc(-c2ccc(CN3CCCCCC3)s2)n1,AC50,[2],1.08 µM (active)
same,AC50,[4],14.8 µM (active)
same,AC50,[6],10.1 µM (active)
same,outcome,[10],inactive
same,AC50,[7],7.44 µM (active)
O=C(Nc1ccc(Cl)cc1)Nc1ccc(Cl)c(Cl)c1,outcome,[6],inactive
Clc1cc(Cl)c2c(c1)N=C1CCCCCN1C2,AC50,[2],5.73 µM (active)
same,AC50,[7],4.5 µM (active)
COc1cccc([C@H](O)C2CCN(CCc3ccc(F)cc3)CC2)c1OC,outcome,[9],inactive
